Experimental data published in PubChem BioAssay.
Several values for one entry are separate records, joined by “and”; a condition that tells them apart may be missing. Equal values may be shown once. Activity calls are given as the source filed them.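 Rule for the calls, unless noted: active = compound raises insulin release from rat beta cells at 5 mM glucose, no numeric limit stated; inactive = the rest.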

Key:
[1] = stimulators of insulin release from INS-1E, primary screen, cell-based, 5 mM glucose, NPC library (AID 1117329); details: rat INS-1E insulin secretion, at 10 µM, stronger effect = higher value
[2] = growth inhibition of GSK3B-pretreated HCT116 cells – cell-based, CellTiter-Glo, 0.2 to 20 µM (AID 1117336;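 active = compounds lowering colon cancer cell viability after pretreatment blocking the GSK3B kinase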); details: HCT116 viability after GSK3B inhibitor, at 20 µM, stronger effect = higher value
[3] = inhibition of endothelial tube formation, primary screen, imaging, VEGF stimulated, CD31 staining, tube area, NPC library (AID 1117340;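 active = compound that reduces growth-factor-driven endothelial tube area in a mixed cell culture, no cutoff stated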); details: VEGF-stimulated ADSC/ECFC co-culture, at 10 µM, stronger effect = higher value
[4] = GLP1 release stimulators, primary, NCI-H716, NPC library (AID 1117341;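 active = compound raises GLP1 secretion from the human gut endocrine cells, with no numeric limit stated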); details: NCI-H716 cells, at 10 µM, stronger effect = higher value
[5] = HCT116 colon cancer cell growth inhibition, primary screen, CellTiter-Glo luminescence, NPC library (AID 1117342;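 active = compounds that lower survival of HCT116 colon cancer cells in the luminescence readout, no numeric limit stated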); details: at 20 µM (top of the series)
[6] = reduced SW480 viability measured with CellTiter-Glo, NPC library, primary (AID 1117343;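 active = compounds that lower viability of the colon cancer cells in the luminescence readout, with no numeric limit stated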); details: CellTiter-Glo luminescence; at 20 µM (top of the series)
[7] = NPC library primary testing for decreased DLD-1 cell viability via CellTiter-Glo (AID 1117346;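 active = compounds that lower survival of DLD-1 colon cancer cells in the luminescence readout, no cutoff given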); details: DLD-1 viability, CellTiter-Glo luminescence; at 20 µM (top of the series)
[8] = modulation of C. elegans fzo-1 (AID 1259413; call rule not given here;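 note: fzo-1 mutant C. elegans worms in liquid wells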); details: C. elegans fzo-1 modulator screen, mean read-out; stronger effect = higher value
[9] = EMT-state selective cytotoxicity in co-culture – imaging, PC-3E GFP, TEM4-18 mCherry, primary screen (AID 1345086;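 active = compounds killing one labelled cell type while sparing the other, by normalised counts and ratio limits, not self-fluorescent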;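 for all read-outs here: cells exposed to compound for 72 h before imaging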;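 for red/green cell ratio (normalised): normalised mesenchymal count divided by normalised epithelial count so high means epithelial killing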); details: PC-3E GFP / TEM4-18 mCherry co-culture, imaging cell counts, at 1 µM; for red/green cell ratio (normalised): actives lie on both sides, counts scaled to control wells, 1 = unselective
[10] = measured here: epithelial PC-3E GFP cell survival
[11] = measured here: mesenchymal TEM4-18 mCherry cell survival

CC(C)(C(=O)c1cccnc1)c1cccnc1
1.21: normalised cell number [9, 10]
1.04: normalised cell number [9, 11]
inactive: insulin secretion stimulation [1] 0.7% | viability decrease [2] -5.6% | tube area decrease [3] 4.4% | GLP1 secretion stimulation [4] 0.8% | inhibition of viability [5] 0.97% | viability decrease (inhibition) [6] 1.2% | viability decrease (inhibition) [7] -9.4% | mean signal [8] 259 | red/green cell ratio (normalised) [9] 0.85

Nc1ccc(O)c(C(=O)O)c1
1.24: normalised cell number [9, 11]
inactive: insulin secretion stimulation [1] -1.5% | viability decrease [2] 2.55% | tube area decrease [3] -5.5% | GLP1 secretion stimulation [4] -4.4% | inhibition of viability [5] 6.8% | viability decrease (inhibition) [6] 22.9% | viability decrease (inhibition) [7] 20.4% | mean signal [8] 261 | red/green cell ratio (normalised) [9] 1.19
1.04: normalised cell number [9, 10]

CC(C(=O)O)c1ccc(CC2CCCC2=O)cc1 (stereo not given)
inactive: insulin secretion stimulation [1] -1.3% | viability decrease [2] 9.37% | tube area decrease [3] -7.8% | GLP1 secretion stimulation [4] 0.4% | inhibition of viability [5] 10.8% | viability decrease (inhibition) [6] 37.6% | viability decrease (inhibition) [7] 5.13% | mean signal [8] 276

O=C(CCNNC(=O)c1ccncc1)NCc1ccccc1
inactive: insulin secretion stimulation [1] -2.7% | viability decrease [2] 29.1% | tube area decrease [3] -20.5% | GLP1 secretion stimulation [4] 0.6% | inhibition of viability [5] -8.3% | viability decrease (inhibition) [7] 31.8% | mean signal [8] 273 | red/green cell ratio (normalised) [9] 1.02
1.02: normalised cell number [9, 10]
1.04: normalised cell number [9, 11]
active: viability decrease (inhibition) [6] 81.2%

COc1cc(C)c(Cc2cnc(N)nc2N)cc1OC
inactive: insulin secretion stimulation [1] 1.7% | viability decrease [2] -7.75% | tube area decrease [3] 11.1% | GLP1 secretion stimulation [4] 0.8% | inhibition of viability [5] 6.8% | viability decrease (inhibition) [6] 11.5% | viability decrease (inhibition) [7] -5.75% | mean signal [8] 249

CN(C)CC[C@@H](c1ccc(Cl)cc1)c1ccccn1
active: insulin secretion stimulation [1] 81.7%
inactive: viability decrease [2] -5.1% | tube area decrease [3] -4% | GLP1 secretion stimulation [4] 5.7% | inhibition of viability [5] 28.8% | viability decrease (inhibition) [6] 35.9% | viability decrease (inhibition) [7] -3.4% | mean signal [8] 251

Cc1ncc([N+](=O)[O-])n1CC(O)CCl (stereo not given)
1.1: normalised cell number [9, 10]
inactive: insulin secretion stimulation [1] -1.6% | viability decrease [2] -3.65% | tube area decrease [3] -4.9% | GLP1 secretion stimulation [4] -0.1% | inhibition of viability [5] 0.2% | viability decrease (inhibition) [6] -45.6% | viability decrease (inhibition) [7] -4.95% | mean signal [8] 246 | red/green cell ratio (normalised) [9] 1.07
1.18: normalised cell number [9, 11]

CC(=O)OCC(=O)NCCCOc1cccc(CN2CCCCC2)c1
inactive: insulin secretion stimulation [1] -0.7% | viability decrease [2] -69.8% | tube area decrease [3] 10.4% | GLP1 secretion stimulation [4] -0.3% | inhibition of viability [5] -15.6% | viability decrease (inhibition) [6] 22.9% | viability decrease (inhibition) [7] -31.7% | mean signal [8] 244 | red/green cell ratio (normalised) [9] 1.02
0.98: normalised cell number [9, 10]
1: normalised cell number [9, 11]

O=c1c(-c2ccccc2)c1-c1ccccc1
inactive: insulin secretion stimulation [1] 0.3% | viability decrease [2] 41.9% | GLP1 secretion stimulation [4] -2.9% | mean signal [8] 254
active: tube area decrease [3] 103% | inhibition of viability [5] 64.4% | viability decrease (inhibition) [6] 106% | viability decrease (inhibition) [7] 64.3%

C[C@H]1COc2c(C3(N)CC3)c(F)cc3c(=O)c(C(=O)O)cn1c23
1.28 and 0.94: normalised cell number [9, 11]
0.98 and 1.07: normalised cell number [9, 10]
inactive: insulin secretion stimulation [1] -0.9% | viability decrease [2] -4.4% | tube area decrease [3] 2.8% | GLP1 secretion stimulation [4] 4.2% | inhibition of viability [5] -19.1% | viability decrease (inhibition) [6] 43.9% | viability decrease (inhibition) [7] 24.9% | mean signal [8] 269 | red/green cell ratio (normalised) [9] 1.3 and 0.88

COc1cc(C)nc(-n2nc(C)cc2OC)n1
inactive: insulin secretion stimulation [1] 2.5% | viability decrease [2] -5% | tube area decrease [3] 24.2% | GLP1 secretion stimulation [4] -5.7% | inhibition of viability [5] -10.1% | viability decrease (inhibition) [6] 1.8% | viability decrease (inhibition) [7] -17.2% | mean signal [8] 243

Nc1c2c(nc3c1CCC3)CCCC2
inactive: viability decrease [2] -1.35% | tube area decrease [3] 20.5% | GLP1 secretion stimulation [4] 4.4% | inhibition of viability [5] 1% | viability decrease (inhibition) [6] 4.4% | viability decrease (inhibition) [7] -5.95% | mean signal [8] 275
active: insulin secretion stimulation [1] 21.2%

CCOC(=O)OC(C)OC1=C(C(=O)Nc2ccccn2)N(C)S(=O)(=O)c2ccccc21 (stereo not given)
0.84: normalised cell number [9, 10]
inactive: insulin secretion stimulation [1] 0.55% | viability decrease [2] 5.8% | tube area decrease [3] -1.1% | GLP1 secretion stimulation [4] 1% | inhibition of viability [5] 8.6% | viability decrease (inhibition) [6] -18.8% | viability decrease (inhibition) [7] -0.2% | mean signal [8] 259 | red/green cell ratio (normalised) [9] 1.19
1: normalised cell number [9, 11]

CO[C@H]1C=CO[C@@]2(C)Oc3c(C)c(O)c4c(O)c(c(/C=N/N5CCN(C)CC5)c(O)c4c3C2=O)NC(=O)/C(C)=C\C=C[C@H](C)[C@H](O)[C@@H](C)[C@@H](O)[C@@H](C)[C@H](OC(C)=O)[C@@H]1C
inactive: insulin secretion stimulation [1] 1.4% | GLP1 secretion stimulation [4] -1.8% | mean signal [8] 243
active: viability decrease [2] 67.8% | tube area decrease [3] 48.6% | inhibition of viability [5] 67.5% | viability decrease (inhibition) [6] 87.1% | viability decrease (inhibition) [7] 65.6%

CN1CCN(c2c(F)cc3c(=O)c(C(=O)O)cn4c3c2SCC4)CC1
inactive: insulin secretion stimulation [1] 0.05% | viability decrease [2] 19.8% | tube area decrease [3] -3.6% | GLP1 secretion stimulation [4] 1.6% | inhibition of viability [5] 7.2% | viability decrease (inhibition) [6] -18.1% | viability decrease (inhibition) [7] 0.6% | mean signal [8] 251 | red/green cell ratio (normalised) [9] 1.06 and 1.18
1.01 and 0.81: normalised cell number [9, 10]
1.07 and 0.95: normalised cell number [9, 11]

COc1ccc(C(=O)NCc2ccc(OCCN(C)C)cc2)cc1OC
inactive: insulin secretion stimulation [1] 0.75% | viability decrease [2] -2.9% | tube area decrease [3] 4.2% | GLP1 secretion stimulation [4] -0.4% | inhibition of viability [5] 7% | viability decrease (inhibition) [6] -4.6% | viability decrease (inhibition) [7] -7.9% | mean signal [8] 262 | red/green cell ratio (normalised) [9] 0.88
1.1: normalised cell number [9, 11]
1.24: normalised cell number [9, 10]
